Assay outcomes: PubChem, Broad Institute
Most compounds without a hit are left out; they make up all but 1.4% or so of the library.
INS-1E GSIS act = primary screen for activators of insulin secretion dependent on glucose, INS-1E cells, GLuc reporter luminescence; INS-1E GLuc reporter insulin secretion, 2-3 h; activation, % at 16.6 µM; 370,000 compounds, 0.61% hits; AID 743287;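 active = lowest replicate activation of at least 40%, so every replicate reaches that level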
ERAP1 inh = ERAP1 (human) enzyme inhibition. Q9NZ08. recombinant ERAP1, Leu-AMC fluorescence, 60 min. inhibition, % at 10.7 µM. 340,000 compounds, 0.15% hits;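 active = mean replicate inhibition of at least 30%, or all replicates individually reaching that 30% level; inactive = mean below 30% and not every replicate reaching it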
AF4-AF9 inh = inhibitors of human MLL-AF4/AF9 interaction; P42568; AlphaScreen, biotin-AF4 peptide binding to FLAG-AF9; inhibition, % at 10 µM; 350,000 compounds, 0.47% hits;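 active = every replicate reaching a set inhibition limit, whatever the replicate mean, cut at about 25% in these data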
Target sequence (P42568 whole entry, looked up): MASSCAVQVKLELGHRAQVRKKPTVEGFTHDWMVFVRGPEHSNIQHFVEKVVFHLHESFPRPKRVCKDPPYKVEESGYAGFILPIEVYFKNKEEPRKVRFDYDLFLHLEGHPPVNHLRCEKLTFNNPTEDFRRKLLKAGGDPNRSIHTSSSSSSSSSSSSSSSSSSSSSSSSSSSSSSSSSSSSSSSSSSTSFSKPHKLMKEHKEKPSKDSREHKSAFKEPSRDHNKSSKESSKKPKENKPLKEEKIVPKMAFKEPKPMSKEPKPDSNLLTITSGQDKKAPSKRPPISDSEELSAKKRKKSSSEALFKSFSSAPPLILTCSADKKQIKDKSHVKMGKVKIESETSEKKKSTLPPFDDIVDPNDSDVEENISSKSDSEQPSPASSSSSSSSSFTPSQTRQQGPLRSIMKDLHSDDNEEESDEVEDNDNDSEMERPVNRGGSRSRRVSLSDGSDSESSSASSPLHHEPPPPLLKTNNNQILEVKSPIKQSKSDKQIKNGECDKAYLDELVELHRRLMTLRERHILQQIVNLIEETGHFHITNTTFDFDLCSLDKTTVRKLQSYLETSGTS
RAD52 inh = blocks human RAD52 DNA annealing; recombinant RAD52 DNA annealing, FRET fluorescence; inhibition, % at 18.7 µM; AID 651710; P43351; 360,000 compounds, 0.46% hits;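 active = every replicate showing at least 50% inhibition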
PGC1a acetyl inh = modulators of PGC1a acetylation. U2OS PGC1a acetylation, AlphaScreen anti-acetyl-lysine; with virally co-expressed GCN5 acetyltransferase. 350,000 compounds, 0.17% hits. AID 651687. inhibition, % at 15.6 µM;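 active = every replicate shows inhibition of at least 40%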
RAD54 inh = RAD54 (human) branch migration inhibition | Q92698 | RAD54 Holliday junction branch migration, FAM/BHQ fluorescence | inhibition, % at 10.4 µM | 360,000 compounds, 0.14% hits | AID 602329;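 active = mean normalized replicate activity at least 40 and at least half of replicates scoring 40 or more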;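 note: inhibitors cause a drop in the FAM fluorescence signal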
A number is an active result; n = inactive; x = no result given; ! = repeats disagree.

SMILES | INS-1E GSIS act | ERAP1 inh | AF4-AF9 inh | RAD52 inh | PGC1a acetyl inh | RAD54 inh
Cc1ccc(C(=O)N/C(=C/c2ccco2)C(=O)NCc2ccco2)cc1 | 115 | n | n | n | n | n
CC(C)NC(=O)N[C@H]1C=C[C@H](CC(=O)NCCN2CCCC2)O[C@H]1CO | n | n | n | n | n | n
COc1ccc(/C=N/n2c(-c3n[nH]c4c3CCC4)n[nH]c2=S)cc1OC | 44.7 | x | x | x | x | x
CCS(=O)(=O)N1CCCCN2[C@H](CO)[C@H](c3ccc(C4=CCCC4)cc3)[C@H]2C1 | n | n | n | n | n | n
Nc1ccc(C(=O)N/N=C/c2sc(N3CCOCC3)nc2-c2ccccc2)cc1 | n | n | n | n | x | n
Cc1ccc(NC(=O)CSc2nnc(-c3cccnc3)s2)cc1 | 42.3 | x | x | x | n | n
O=C(N[C@H]1CC[C@@H](CCNC(=O)c2cnccn2)O[C@H]1CO)c1ccc2c(c1)OCO2 | n | n | n | n | n | n
O=[N+]([O-])c1cc(CN2CCCCCC2)ccc1O | n | n | n | n | n | n
O=C(NCc1ccc(F)cc1)[C@H]1[C@H](CO)[C@H]2Cn3c(cccc3=O)[C@@H]1N2Cc1ccncc1 | n | n | n | n | n | n
NCC[C@H]1CC[C@H](NC(=O)CCN2CCCCC2)[C@@H](CO)O1 | n | n | 28 | n | n | n
CCOC(=O)CCNC(=O)N1CCCC(C(=O)c2cccc(OC(C)C)c2)C1 (stereo not drawn) | 47.7 | n | n | n | x | n
CCOC(=O)c1cc2c(=Cc3ccc(N(C)C)cc3)c3ccccc3n2[n+]1C | n | n | 52 | 56 | x | x
CCCCC(=O)NC(c1ccc(N(CC)CC)cc1)c1ccc2cccnc2c1O (stereo not drawn) | x | n | n | n | x | n
Cc1ccc(-c2nnn(CC(=O)N(CC(=O)NC3CCCCC3)c3cnc4ccccc4c3)n2)o1 | x | x | x | x | n | n
CN(C)CC(=O)Nc1ccc2c(c1)[C@@H]1C[C@@H](CC(=O)NCc3ccc(-c4ccccc4)cc3)O[C@H](CO)[C@@H]1O2 | n | n | n | n | n | n
O=C(C[C@H]1CC[C@H](NC(=O)C2CCOCC2)[C@H](CO)O1)Nc1ccccc1 | n | n | n | n | x | x
NC(=O)c1cc2cc(Cl)ccc2o/c1=N/NC(=O)c1cccs1 | 42.7 | x | n | n | n | n
CCCCN(C)C(=O)c1cc2c(Cl)nc3ccccc3c2s1 | n | n | n | n | n | n
COc1cc(CN2C[C@@H]3N[C@H](C2)C3c2ccc(-c3ccccc3C)cc2)cc(OC)c1 (stereo partly drawn) | n | n | 27! | 64 | 105! | x
COc1ccccc1CCn1cnc(-c2cccc(F)c2)c1C(C)C | 64.2 | n | n | n | x | x
CCC(=O)C(C#N)(c1ccc(OC)c(OC)c1)C(C)C (stereo not drawn) | 82.0 | x | x | x | n | n
CCc1noc(C)c1C(=O)N(CCOC)c1c(N)n(CC(C)C)c(=O)[nH]c1=O | n | 95 | n | n | n | n
Cc1nnc(Sc2cc(NCCCO)c([N+](=O)[O-])c3nonc23)s1 | 74.6 | n | n | n | n | x
O=C(O)c1ccc(-n2nnnc2SCc2cccc(Br)c2)cc1 | 63.1 | n | n | n | n | n
O=C(O)c1ccc(-c2cccc(Cl)c2)o1 | n | n | x | n | n | n
SMILES | INS-1E GSIS act | ERAP1 inh | AF4-AF9 inh | RAD52 inh | PGC1a acetyl inh | RAD54 inh
COc1ccc(NC(=O)N(C)C[C@H]2OCCCC[C@@H](C)Oc3ccc(NS(=O)(=O)c4ccccc4)cc3C(=O)N([C@@H](C)CO)C[C@H]2C)cc1 | n | n | n | n | n | n
CSc1ncccc1C(=O)OCc1ccccc1 | 47 | x | x | x | n | n
CO[C@H]1CN(C)C(=O)c2ccc(NC(=O)Nc3ccccc3F)cc2OC[C@H](C)NC[C@H]1C | n | n | n | n | n | n
C[C@H](CO)N1C[C@H](C)[C@H](CN(C)Cc2ccc3c(c2)OCO3)OCCCC[C@H](C)Oc2ccc(NC(=O)Nc3ccccc3)cc2C1=O | n | n | n | 56 | n | n
COc1ccc2c3c(n(C)c2c1)[C@@H](CO)NCC31CCN(Cc2cc(F)ccc2F)CC1 | n | n | 32 | n | n | x
O=C(c1ccc([N+](=O)[O-])cc1)N1CCc2ccccc21 | n | n | 47 | n | x | x
C[C@@H]1CN(C)C(=O)Cc2cc(N(C)C)ccc2O[C@@H]1CN(C)C(=O)OC(C)(C)C | n | x | x | x | x | x
CC(C)NC(=O)N(C)C[C@@H]1Oc2cc(C#C[C@H](C)O)ccc2S(=O)(=O)N([C@@H](C)CO)C[C@@H]1C | n | n | n | n | n | n
CCOc1ccc(OCc2ccc(C(=O)NN=Cc3ccc[nH]3)cc2)cc1 | n | n | n | n | 46.5 | n
Cc1noc(C)c1S(=O)(=O)N(C)C[C@H]1Oc2ccc(NC(=O)Nc3ccc4c(c3)OCO4)cc2C(=O)N([C@H](C)CO)C[C@@H]1C | n | x | x | x | x | x
COc1ccc(-c2ccc(SCC(=O)N3CCOCC3)nn2)cc1OC | 83.6 | x | x | x | n | n
CN(C)CC/C=C1\c2ccccc2Sc2ccc(Cl)cc21 | n | n | n | n | n | n
Cc1ncc(CN2CCCC(C(=O)Nc3ccc(-c4ccco4)cc3)C2)cn1 (stereo not drawn) | n | n | 40.0 | n | n | n
NNC(=O)c1cccnc1Oc1ccccc1 | 44 | x | n | n | n | n
CCOc1ccccc1C(=O)OCC(=O)NCc1ccc2c(c1)OCO2 | 47 | n | n | n | n | n
COc1ccc(CN(C)C[C@H]2OCCCC[C@H](C)Oc3ccc(NS(=O)(=O)c4ccc(F)cc4)cc3C(=O)N([C@H](C)CO)C[C@H]2C)cc1 | n | n | n | 54.9 | n | n
CC(C)(O)c1[nH]c2ccc(C#N)cc2c1C(C)(C)O | n | n | 46 | n | x | x
CN(C)CCCN(C(=O)c1ccc(S(=O)(=O)N2CCc3ccccc3C2)cc1)c1nc2ccc(F)cc2s1 | n | n | n | n | x | n
C[C@@H]1CN([C@H](C)CO)C(=O)c2cc(C#CCN(C)C)cnc2O[C@H]1CN(C)Cc1ccccc1 | n | n | n | n | n | n
Cc1cccc(-c2nsc(SCC(=O)N3CCCC3)n2)c1 | x | x | x | x | 95.5 | n
CCNC(=O)[C@H]1[C@H](CO)[C@H]2Cn3c(ccc(-c4cccc(F)c4)c3=O)[C@@H]1N2C(C)=O | n | x | n | x | x | x
O=C(C[C@@H]1CC[C@H]2[C@@H](COC[C@H](O)CN2CCC(F)(F)F)O1)NCc1ccc(Oc2ccccc2)cc1 | n | n | n | n | n | n
CCCCCc1c(-c2ccccc2)ncn1CCc1ccccc1OC | n | n | n | n | x | x
O=C(c1ccco1)N(CCCN1CCOCC1)c1nc(-c2ccc(Cl)cc2)cs1 | n | x | x | x | n | n
O=C(Cc1ccncc1)NCC[C@H]1CC[C@@H](NC(=O)C2CC2)[C@H](CO)O1 | n | n | n | n | 62.4 | n
COc1ccc(CN(C)C(=O)Cn2cc(C)c(=O)[nH]c2=O)cc1OC | 44 | n | n | n | x | n
